Reference: PubChem BioAssay AID651702 (NMMLSC, 2012)
The campaign covered roughly 360,000 compounds. About 2,400 (0.67%) were called active.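 How the source made its calls: active means inhibition above about 55% (limit read from the data); inconclusive means no clear call, values can overlap the other calls; inactive means the rest.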 Only a selection was taken, and actives are over-represented in it overall.

Assay: LAMP-1 surface exposure blockers, TALL-104 cells – cell-based, flow cytometry, MLPCN library, primary screen (AID 651702)
Settings: TALL-104 LAMP-1 surface exposure, at 10 µM, active compounds read high, cells stimulated with thapsigargin and PMA

Row | Compound | inhibition
1 | C#CCOc1ccc(/C=C2/C(=O)ON=C2C)cc1OCC | -12.5% (inactive)
2 | O=C(CC(CC(=O)c1ccccc1)c1ccco1)c1ccccc1 | 4.2% (inactive)
3 | COc1ccc(CCNC(=O)C2CC3Cn4c(nc5cc(C)c(C)cc54)C3N2C)cc1 (stereo not drawn) | 60.3% (active)
4 | C/C(=N\NC(=O)c1ccc(C)cc1)C1C(=O)c2ccccc2C1=O | -2.2% (inactive)
5 | O=C1CCC([N+](=O)[O-])C(c2ccccc2Br)N1 (stereo not drawn) | -1.2% (inactive)
6 | Cc1ccc(NC(=S)N(CCCN2CCCC2)Cc2cccn2Cc2ccc(Cl)cc2)cc1 | 75.2% (active)
7 | COc1ccc(N=Nc2c(-c3ccc(OC)cc3)[nH]oc2=O)cc1 | -8.4% (inactive)
8 | CCN(CC)S(=O)(=O)c1ccc(NC(=O)CN(c2cccc(F)c2)S(C)(=O)=O)cc1 | -6% (inactive)
9 | NC(=O)CCCC1=NS(=O)(=O)c2ccccc2N1 | -3.9% (inactive)
10 | CCOC(=O)C1=C(C)NC2=C(C(=O)CC(C)(C)C2)C1c1ccsc1 (stereo not drawn) | 0.2% (inactive)
11 | CCOC(=O)C1(Cc2cccc(OC)c2)CCN(C(C)COC)CC1 (stereo not drawn) | -0.5% (inactive)
12 | CCOC(=O)C1(CCOc2ccccc2)CCN(Cc2ccc(C#CCCO)cc2)CC1 | 55.8% (active)
13 | Cc1cc(C)cc(NC(=O)NC2CCN(CC(=O)Nc3cccc(Cl)c3C)CC2)c1 | 9.3% (inactive)
14 | O=C(Nc1ccc(Cl)cc1)Nc1nnc(/C=C/c2ccccc2)s1 | 70.9% (active)
15 | CCCCCCCCCCOC(=O)Cn1c(COc2ccc(C)cc2)[n+](C)c2ccccc21 | 79.9% (active)
16 | COc1ccc(-c2oc3ncnc(NCCCO)c3c2-c2ccc(OC)cc2)cc1 | 70.3% (active)
17 | Cc1ccc(CN(C)Cc2cc(=O)oc3cc(C)c(Cl)cc23)cc1 | -0.1% (inactive)
18 | Cc1c(C(C)(C)O)[nH]c2ccc(C#N)cc12 | 2.3% (inactive)
19 | COc1ccccc1CN1CCN(Cc2cc(OC)c(OC)cc2OC)CC1 | 4.3% (inactive)
20 | O=C(c1n[nH]c2c1CCC2)N1CCCC(Nc2cccc(F)c2)C1 (stereo not drawn) | -7.9% (inactive)
21 | COc1cc(C(=O)NCc2nnc(SCC(=O)Nc3nc4ccc(C)cc4s3)o2)cc(OC)c1OC | -6.4% (inactive)
22 | COC(=O)COc1ccc(C2NC(=O)NC(C)=C2C(=O)NCc2ccccc2)cc1OC (stereo not drawn) | -3.7% (inactive)
23 | Cc1ccc(NC(=O)Nc2cc(-c3ccccc3)nn2C)cc1Cl | 3% (inactive)
24 | COc1cc2c(cc1OC)C(c1ccccc1Br)NC(=O)C2 (stereo not drawn) | 1.4% (inactive)

Row | Compound | inhibition
25 | COC(=O)C1=C(C(=O)OC)C(c2cc([N+](=O)[O-])ccc2O)c2sc(=O)[nH]c2S1 (stereo not drawn) | 7.4% (inactive)
26 | Cc1ccccc1CN1C[C@@H]2C[C@@H](c3ccc4nsnc4c3)N3CCC[C@@]23C1=O | -2.3% (inactive)
27 | CN(C(=O)c1cccc(NC(=O)Cc2ccc(NC(=O)C3CCCN(C(=O)C4CCCC4)C3)cc2)c1)C1CCC1 (stereo not drawn) | -0.4% (inactive)
28 | O=C(NCc1cccnc1)c1ccc(CS(=O)(=O)c2ccc(Br)cc2)o1 | 2.2% (inactive)
29 | COc1ccc(S(=O)(=O)NCC(c2ccco2)N2CCOCC2)cc1 (stereo not drawn) | -1.5% (inactive)
30 | O=C(NCc1cccs1)c1ccc(Br)o1 | -0.6% (inactive)
31 | CCn1c(O)c2ccc(C(=O)N=NC(=O)c3cccnc3)cc2c1O | -0.4% (inactive)
32 | O=C(NCc1ccc(F)cc1)C(c1ccccc1)N(C(=O)c1csnn1)C1CC1 (stereo not drawn) | -3.2% (inactive)
33 | Cc1ccccc1OS(=O)(=O)c1cccc([N+](=O)[O-])c1 | -1.4% (inactive)
34 | Cc1ccc(S(=O)(=O)NCC(=O)NNC(=O)c2ccc(Br)cc2)cc1C | -1.3% (inactive)
35 | CC(=O)C[C@@H]1OC[C@H](C)N1S(=O)(=O)c1ccc(C)cc1 | -6.7% (inactive)
36 | Cc1c(/C=N\NC(=O)c2cc3ccccc3o2)c2ccccc2n1C | 65.6% (active)
37 | COc1cccc2oc(CCc3ccccc3)cc(=O)c12 | -4.5% (inactive)
38 | Cc1cccc(C(=O)NNC(=O)CSc2nnc(C(C)C)n2C)c1 | -2.9% (inactive)
39 | CCOC(=O)C1(CCOc2ccccc2)CCN(Cc2cc(OC)c(O)cc2Cl)CC1 | 84.5% (active)
40 | O=C(COC(=O)/C=C/c1cccc(Cl)c1)NCc1cccs1 | 18.2% (inactive)
41 | CSc1nc2nc(-c3cccc(C(F)(F)F)c3)ccn2n1 | -1.7% (inactive)
42 | CC(C)C(=O)NCc1cc(-c2ccc(Cl)cc2)no1 | 0.2% (inactive)
43 | CC(C)Cn1cnc2c(SCc3ccc(Cl)cc3)nc(N)nc21 | 90.1% (active)
44 | COc1ccccc1CNc1nc(Nc2ccccc2Cl)c2sccc2n1 | 2% (inactive)
45 | O=C(CC1C(=O)NCCN1Cc1ccc(-c2ccccc2)cc1)NCC1CCOCC1 (stereo not drawn) | 1.1% (inactive)
46 | O=S(=O)(c1cccc2nonc12)N1CCN(c2cccc(Cl)c2)CC1 | -11.1% (inactive)
47 | COc1ccc(-c2c(-c3ccc(OC)cc3O)nc(C)nc2C(F)(F)F)cc1 | 27.6% (inactive)
48 | CC[C@@H]1CC2=C(C(=O)OC(C)(C)O2)[C@@H](CC)O1 | -0.8% (inactive)
